MARV entry inh = Marburg virus entry inhibition; Marburg virus pseudotyped entry inhibition, cell reporter; Potency, µM (series often up to 37.8 µM), inactives show at the top dose activity change, negative = inhibition, most hits filed as inhibitors; 300,000 tested, 1.8% active; AID 540276; calls by dose curve; tested in HEK293 cells; note: potency is the fitted concentration of half-maximal effect
Vaccinia Venus = vaccinia inhibition (Venus reporter) | Vaccinia virus Venus reporter expression, fluorescence | Potency, µM (top dose mostly 36.5 µM), for the others: at the top dose activity change, negative = inhibition, hits mostly inhibitors | 330,000 tested, 0.46% active; calls by dose curve; tested in A549 cells; note: potency is the fitted concentration of half-maximal effect; nearly all actives have a fitted effect of over 30% in size
HCV inh = HCV inhibition. Huh7.5.1 HCVcc-Cre infection, luciferase reporter, 44 h. 340,000 tested, 3.4% active. Potency, µM (doses to about 41.8 µM), for the others: top-dose activity change, negative = inhibition, actives largely listed as inhibitors. AID 651820; active = well fitted inhibition curve with a large enough effect; inconclusive = small, poorly fitted or top-dose-only effect, or another doubt; inactive = no such curve, though single readings can be large or run the other way; note: potency is the fitted concentration of half-maximal effect
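Antiviral activity was scored by luciferase reporter output from cells infected with HCVcc-Cre (~0.5 moi) in presence of compound, 44 h infection period, cells seeded 1,000/well 4 h prior.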
LASV entry inh = Lassa virus entry inhibition; Potency, µM (doses to about 37.9 µM), inactives show top-dose activity change, negative = inhibition, most hits filed as inhibitors; Lassa virus pseudotype entry inhibition, cell reporter; 300,000 tested, 1.2% active; calls by dose curve; tested in HEK293 cells; note: potency is the fitted concentration of half-maximal effect; nearly all actives have a fitted effect of over 50% in size
VACV mCherry inh = vaccinia inhibition (mCherry reporter); Vaccinia virus mCherry reporter infection, fluorescence; 310,000 tested, 0.63% active; AID 720579; Potency, µM (doses to about 36.5 µM), without a hit: at the highest dose activity change, negative = inhibition, most hits filed as inhibitors; calls by dose curve; tested in A549 cells; note: potency is the fitted concentration of half-maximal effect; nearly all actives have a fitted effect of over 35% in size
HCMV inh = blocks human cytomegalovirus replication; HFF cells, HCMV-luciferase reporter, 72 h; stronger effect = lower value; activity change, negative = inhibition, % at 57.5 µM; 410,000 tested, 4.5% active; in the data active = activity change below about -60%; inconclusive = no clear call, values can overlap the other calls; inactive = above about -39%
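Luciferase read-out from HCMV-luciferase-infected HFFs (MOI 1 PFU/cell) 72 h post infection at 37C; compounds added after 16 h cell attachment; activity normalized between buffer-only basal and Salinomycin (10uM) inhibitor controls.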
* hit, by the source's call; i = inactive; u = inconclusive; x = not tested or not shown; ! = not confirmed by another sample; [ ] = another dose, or the depositor's remark. This is a sample that favours compounds with a hit; in the whole collection about 7.8% have one here. % is set by controls: 0 for no effect and ±100 for the full control effect.

SMILES	MARV entry inh	Vaccinia Venus	HCV inh	LASV entry inh	VACV mCherry inh	HCMV inh
O=C(Nc1ccccc1Sc1ccccc1)c1cnn2c1NC(=C1CC1)C=C2C(F)(F)F	x	-13%	x	x	-19%	x
O=C(NCc1ccccc1F)Nc1nnc([C@H]2C[C@H](O)[C@@H](CO)O2)s1	x	0%	x	x	0%	-93*
COCCCN(C(C)=O)c1nc(-c2ccc(OC)cc2)cs1	u	x	u	10µM*	x	84
C=CCn1c(C)cc(C(=O)COC(=O)c2ccc3c(c2)NC(=O)CS3)c1C	11µM*	-5%	u	u	i	u
CC(C)=CCc1c2c(c3occ(-c4ccc(O)cc4)c(=O)c3c1O)C=CC(C)(C)O2	x	u	u	x	u	-106*
CCCCCCN1CC(O)=C(c2ccccc2)C1=N	-2%	-13%	7%	-1%	x	-5
CC1CCc2onc(C(=O)N3CCN(c4ccccc4)CC3)c2C1 (stereo not given)	x	-13%	x	5%[46.1 µM]	i	u
O=C(Nc1cc(C(F)(F)F)ccc1N1CCCCC1)c1ccco1	u	-29%	u	2%	x	u
O=NN(C(=O)NCc1cccnc1)C1CCCCC1	x	-4%	x	x	i	0
CCc1nn(CC(=O)NCc2ccc(C)cc2)c(=O)c2cc3occc3n12	-29%[46.1 µM]	3%	x	27%[46.1 µM]	-9%	-12
Clc1ccc(CN2C3=NCCCN3c3ccccc32)cc1Cl	u	-21%	u	u	-1%	-84*
COc1ccc(CCNCc2c(OC)ccc3ccccc23)cc1OC	x	x	11µM*	x	x	-12
CCOc1cc(/C=C/C(=O)c2ccc(C)cc2)ccc1OCC(=O)N(C)C	u	u	u	u	u	-97*
O=C(NCCc1ccc(Cl)cc1)C1CC(=O)N(C2CCCC2)C1 (stereo not given)	x	10%[7.34 µM]	1%	x	6%[7.34 µM]	-39
CCCCc1nc2cc(C(=O)NCc3cn(C)nc3C)ccc2o1	11%[46.1 µM]	-6%	13µM*	u	i	-37
CCOc1ccc2c(c1)sc1nc(=O)n(-c3ccc(Cl)c(Cl)c3)c(=O)n12	-2%[46.1 µM]	2%	x	26%[46.1 µM]	2%	-16
CC(c1ccccc1)N1C(=O)C2C3CCC(C3)C2C1=O (stereo not given)	u	-7%	5%	-3%	-13%	-21
CCN(CC)CCCNC(=O)CCc1c(C)nc2c(c1C)c(=O)n(C)c(=O)n2C	2%[46.1 µM]	4%	x	5%[46.1 µM]	7%	-65*
Cc1nnc(NCc2ccc(F)cc2)c2c1nnn2Cc1ccccc1Cl	u	-7%	x	-1%[46.1 µM]	-14%	21
COc1ccc(NC(=O)CN(c2ccc(C)cc2)S(=O)(=O)c2cccc3nonc23)cc1OC	u	1%	x	-21%[46.1 µM]	-15%	-8
CCc1ccc(OCC(=O)NC(NC(=S)Nc2ccccc2)C(Cl)(Cl)Cl)cc1 (stereo not given)	u	u	u	u	u	-27
O=C(Cc1ccccc1)NCC(=O)OCC(=O)c1cccc2ccccc12	x	-7%	x	x	-20%	x
O=C(Nc1ccccc1C(F)(F)F)Nc1c[nH]c(=O)[nH]c1=O	x	-2%	x	17%[46.1 µM]	6%	-8
COC(=O)c1ccc(COc2cccc3c2OC(C)(C)C3)cc1	-9%	-10%	0%	1%	-28%	-6
COc1cccc(Nc2nc(N)nc(CCl)n2)c1	u	u	u	u	10µM*	-80*
SMILES	MARV entry inh	Vaccinia Venus	HCV inh	LASV entry inh	VACV mCherry inh	HCMV inh
Cc1ccc(OCCn2c(Br)nc3c2c(=O)n(C)c(=O)n3C)cc1	2%	x	8.9µM*	-6%	x	u
CC(C)(C)C(=O)OCCNc1nc(-c2cccs2)nc2ccccc12	x	-22%	x	x	-24%	x
CCN(CC)c1ccc(NC(=O)CCCN2C(=O)C(c3ccccc3)Oc3cccnc32)c(C)c1 (stereo not given)	x	-12%	x	-4%[46.1 µM]	-18%	12
CC(C)(C)c1csc(NC(=O)c2ccccc2O)n1	11µM*	u	22µM*	u	u	-94*
Cc1cc(C)nc(N(C#N)CC(=O)c2ccccc2)n1	u	u	16µM*	u	u	-24
COc1ccccc1N1CCN(C(=O)c2ccc3c(c2)N(Cc2cc(C)ccc2C)C(=O)c2ccccc2S3(=O)=O)CC1	u	-19%	x	u	-18%	-67*
N#Cc1nc(-c2ccc(COc3ccc(Cl)cc3)o2)oc1N1CCC(C(N)=O)CC1	13%[46.1 µM]	-24%	x	-13%[46.1 µM]	-27%	-65*
CC(=O)NC(c1ccco1)c1cc(Cl)c2cccnc2c1O (stereo not given)	x	x	x	x	x	-89*
CCOc1cc(NS(=O)(=O)c2ccc(OC)cc2)c(OCC)cc1NC(=O)c1ccco1	u	x	-5%	-13%	x	-97*
Cc1cc(C(=O)COC(=O)c2ccccc2O)c(C)n1Cc1cccs1	0.82µM*	x	u	0.33µM*	x	-103*
O=C(NCc1ccc(F)cc1)c1cc(S(=O)(=O)N2CCCCC2)ccc1Cl	x	x	0%	x	x	-102*
COc1ccc(CCNc2ncnc3c2oc2ccccc23)cc1OC	u	u	3.2µM*	u	-21%	-92*
Cc1ccccc1C1=CCN(c2ncc(NC(=O)c3ccc(Cl)cc3)cc2C(=O)O)CC1	x	-2%[7.34 µM]	x	17%[46.1 µM]	3%[7.34 µM]	-21
O=C(c1ccc(F)cc1)N1CCc2c([nH]c3ccccc23)C1c1ccc(Cl)cc1 (stereo not given)	x	-13%	x	u	-4%	-66*
NS(=O)(=O)c1ccc(N=Nc2c(O)[nH]c3ccc(Cl)cc23)cc1	x	x	x	2.8µM*	x	x
O=C(Nc1ccc(Cl)cc1)c1cnn2c1NC(c1ccccc1)=CC2c1ccccc1 (stereo not given)	x	-19%	x	16%[46.1 µM]	-26%	-102*
COc1ccc(-n2c(CNc3ccc(C)cc3)nnc2SCc2ccccc2)cc1	u	-24%	-6%	11µM*	u	33

Bioassay records from PubChem.
